{
  "source": "PubChem BioAssay (NCATS)",
  "key": {"[1]": {"experiment": "Cytotoxicity counterscreen for inhibitors of SARS-CoV-2 cell entry (AID 1645845); note: nearly all actives have a fitted effect of over 50% in size", "outline": "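HEK293-ACE2 cells (Expi293F stably expressing human ACE2) seeded overnight, then compound for 1 h plus 48 h at 37C. Viability as ATP content by luminescence; normalized to wells with cells and media-only wells.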"}, "[2]": {"experiment": "Primary qHTS to identify inhibitors of SARS-CoV-2 cell entry (AID 1645846); note: nearly all actives have a fitted effect of over 45% in size", "details": "activity change, negative = inhibition: at 57.1 µM (top of the series) unless noted", "outline": "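Luminescence readout (Bright-Glo luciferase) 48 h after pseudoparticle addition. HEK293-ACE2 cells, 1500/well; compound pre-incubation 1 h; Normalized to spike PP and bald PP.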"}},
  "note": "Where “and” joins values, the source holds several entries; their conditions need not be identical. Equal values may be shown once. Results filed as inconclusive are left out. Entries that show only a call come without a potency. Calls of active or inactive are those of the source. Calls come from the whole dose curve. Potency is the fitted concentration of half-maximal effect.",
  "data": [
    {"compound": "COc1nc(C)nc(Cl)c1NC1=NCCN1", "values": [
      {"measurement": "Potency", "setting": "[1]", "value": "inactive"},
      {"measurement": "Potency", "setting": "[2]", "value": "inactive"}
    ]},
    {"compound": "CC(COc1ccccc1)NC(C)C(O)c1ccc(O)cc1", "note": "(stereo unspecified)", "values": [
      {"measurement": "Potency", "setting": "[1]", "value": "inactive"},
      {"measurement": "Potency", "setting": "[2]", "value": "inactive"}
    ]},
    {"compound": "CCCCOc1ccc(CC(=O)NO)cc1", "values": [
      {"measurement": "Potency", "setting": "[1]", "value": "inactive"},
      {"measurement": "activity change, negative = inhibition", "setting": "[2]", "value": "-20.4% and -25.7%"}
    ]},
    {"compound": "O=C(O)c1cn(-c2ccc(F)cc2)c2cc(N3CCNCC3)c(F)cc2c1=O", "values": [
      {"measurement": "Potency", "setting": "[1]", "value": "inactive"},
      {"measurement": "Potency", "setting": "[2]", "value": "inactive"}
    ]},
    {"compound": "O=C(O)COC(=O)Cc1ccccc1Nc1c(Cl)cccc1Cl", "values": [
      {"measurement": "Potency", "setting": "[1]", "value": "inactive"},
      {"measurement": "Potency", "setting": "[2]", "value": "inactive"}
    ]},
    {"compound": "NC(=O)Cc1cccc(C(=O)c2ccccc2)c1N", "values": [
      {"measurement": "Potency", "setting": "[1]", "value": "inactive"},
      {"measurement": "Potency", "setting": "[2]", "value": "inactive"}
    ]},
    {"compound": "CN1CCC(=C2c3ccccc3CC(=O)c3sccc32)CC1", "values": [
      {"measurement": "Potency", "setting": "[1]", "value": "inactive"},
      {"measurement": "activity change, negative = inhibition", "setting": "[2]", "value": -26, "unit": "%"}
    ]},
    {"compound": "O=C(OCC(O)CO)c1ccccc1Nc1ccnc2cc(Cl)ccc12", "note": "(stereo unspecified)", "values": [
      {"measurement": "Potency", "setting": "[1]", "value": "inactive"},
      {"measurement": "activity change, negative = inhibition", "setting": "[2]", "value": -18.4, "unit": "%"}
    ]},
    {"compound": "CCN1CCN(c2cc(-c3ccc(F)cc3)c3c(n2)CCCCCC3)CC1", "values": [
      {"measurement": "Potency", "setting": "[1]", "value": "inactive"},
      {"measurement": "Potency", "setting": "[2]", "value": "inactive"}
    ]},
    {"compound": "CN(C)[C@@H]1C(=O)C(C(=O)NCN2CCCC2)=C(O)[C@@]2(O)C(=O)C3=C(O)c4c(O)cccc4[C@@](C)(O)C3C[C@@H]12", "note": "(stereo partly specified)", "values": [
      {"measurement": "Potency", "setting": "[1]", "value": "inactive"},
      {"measurement": "Potency", "setting": "[2]", "value": "inactive"}
    ]},
    {"compound": "CN1[C@@H]2CC[C@H]1CC(NC(=O)n1c(=O)[nH]c3ccccc31)C2", "note": "(stereo partly specified)", "values": [
      {"measurement": "Potency", "setting": "[1]", "value": "inactive"},
      {"measurement": "Potency", "setting": "[2]", "value": "inactive"}
    ]},
    {"compound": "CCc1oc2ccccc2c1C(=O)c1cc(Br)c(O)c(Br)c1", "values": [
      {"measurement": "Potency", "setting": "[1]", "value": "inactive"},
      {"measurement": "activity change, negative = inhibition", "setting": "[2]", "value": -14, "unit": "%"}
    ]},
    {"compound": "C[C@]1(Cn2ccnn2)[C@H](C(=O)O)N2C(=O)C[C@H]2S1(=O)=O", "values": [
      {"measurement": "Potency", "setting": "[1]", "value": "inactive"},
      {"measurement": "activity change, negative = inhibition", "setting": "[2]", "value": 1.05, "unit": "%"}
    ]},
    {"compound": "O=C1c2cccc(O)c2C(=O)c2c(O)cccc21", "values": [
      {"measurement": "Potency", "setting": "[1]", "value": "inactive"},
      {"measurement": "Potency", "setting": "[2]", "value": "inactive"}
    ]},
    {"compound": "CCN(CC)C(=O)N1CCN(C)CC1", "values": [
      {"measurement": "Potency", "setting": "[1]", "value": "inactive"},
      {"measurement": "activity change, negative = inhibition", "setting": "[2]", "value": -24.4, "unit": "%"}
    ]},
    {"compound": "CC(=O)N(CC(=O)N(C)C)c1ccccc1", "values": [
      {"measurement": "Potency", "setting": "[1]", "value": "inactive"},
      {"measurement": "Potency", "setting": "[2]", "value": "inactive"}
    ]},
    {"compound": "CN(C)C(=S)SC(=S)N(C)C", "values": [
      {"measurement": "Potency", "setting": "[1]", "value": "3.55 µM (active)"},
      {"measurement": "Potency", "setting": "[2]", "value": "1 µM (active)"}
    ]},
    {"compound": "CNC[C@H](O)c1ccc(O)c(O)c1", "values": [
      {"measurement": "Potency", "setting": "[1]", "value": "inactive"},
      {"measurement": "Potency", "setting": "[2]", "value": "inactive"}
    ]},
    {"compound": "COc1ccc(CN(CCN(C)C)c2ncccn2)cc1", "values": [
      {"measurement": "Potency", "setting": "[1]", "value": "inactive"},
      {"measurement": "activity change, negative = inhibition", "setting": "[2]", "value": -19.5, "unit": "%"}
    ]},
    {"compound": "CCOCCOC(=O)/C=C/c1ccc(OC)cc1", "values": [
      {"measurement": "Potency", "setting": "[1]", "value": "inactive"},
      {"measurement": "Potency", "setting": "[2]", "value": "inactive"}
    ]},
    {"compound": "Cc1c(F)cc2c(=O)c(C(=O)O)cn3c2c1CCC3C", "note": "(stereo unspecified)", "values": [
      {"measurement": "Potency", "setting": "[1]", "value": "inactive"},
      {"measurement": "Potency", "setting": "[2]", "value": "inactive"}
    ]},
    {"compound": "CCCN(CCC)C(=O)C(CCC(=O)OCCCN1CCN(CCOC(=O)Cc2c(C)n(C(=O)c3ccc(Cl)cc3)c3ccc(OC)cc23)CC1)NC(=O)c1ccccc1", "note": "(stereo unspecified)", "values": [
      {"measurement": "Potency", "setting": "[1]", "value": "inactive"},
      {"measurement": "Potency", "setting": "[2]", "value": "28.2 µM (active)"}
    ]},
    {"compound": "N[C@@H](Cc1c[nH]c2ccc(O)cc12)C(=O)O", "values": [
      {"measurement": "Potency", "setting": "[1]", "value": "inactive"},
      {"measurement": "Potency", "setting": "[2]", "value": "inactive"}
    ]},
    {"compound": "CC(=O)OC[C@H]1O[C@@](COC(C)=O)(O[C@H]2O[C@H](COC(C)=O)[C@@H](OC(C)=O)[C@H](OC(C)=O)[C@H]2OC(C)=O)[C@@H](OC(C)=O)[C@@H]1OC(C)=O", "values": [
      {"measurement": "Potency", "setting": "[1]", "value": "inactive"},
      {"measurement": "activity change, negative = inhibition", "setting": "[2]", "value": -0.185, "unit": "%"}
    ]},
    {"compound": "C[N+]12CCC(CC1)C(OC(=O)C(O)(c1ccccc1)c1ccccc1)C2", "note": "(stereo unspecified)", "values": [
      {"measurement": "Potency", "setting": "[1]", "value": "inactive"},
      {"measurement": "Potency", "setting": "[2]", "value": "inactive"}
    ]},
    {"compound": "Nc1ccc(C(=O)NCC(=O)O)cc1", "values": [
      {"measurement": "Potency", "setting": "[1]", "value": "inactive"},
      {"measurement": "activity change, negative = inhibition", "setting": "[2]", "value": 4.24, "unit": "%"}
    ]},
    {"compound": "NS(=O)(=O)c1cc2c(cc1Cl)CN(C1CCCCC1)C2=O", "values": [
      {"measurement": "Potency", "setting": "[1]", "value": "inactive"},
      {"measurement": "Potency", "setting": "[2]", "value": "inactive"}
    ]},
    {"compound": "NC(CSCC(=O)O)C(=O)O", "note": "(stereo unspecified)", "values": [
      {"measurement": "Potency", "setting": "[1]", "value": "inactive"},
      {"measurement": "activity change, negative = inhibition", "setting": "[2]", "value": 0.853, "unit": "%"}
    ]}
  ]
}
